Reference: PubChem BioAssay
Active and inactive are the calls of the source.

Legend:
[1] = test system: Plasmodium falciparum Sir2 (PF13_0152, Sir2A); test: pfSir2 binders on small-molecule microarrays, primary screen, biochemical, small-molecule microarray, 635 nm fluorescence (AID 1098); conditions: small-molecule microarray binding, fluorescence 635 nm; higher = more signal;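 also: score merges spot fluorescence intensity with its signal-to-noise ratio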
[2] = small-molecule microarray binders of probe aDKK1, primary screen, biochemical, biotinylated probe, 635/667 nm fluorescence (AID 1099); conditions: higher = more signal;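 also: score merges 667nm spot fluorescence with signal to noise across triplicate slides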
[3] = small-molecule microarray binders of probe aCHRDL2, primary screen, biochemical, biotinylated probe, 635/667 nm fluorescence (AID 1100); conditions: higher = more signal
[4] = splicing luciferase reporter signal modulators, primary screen, spliceosome inhibition project, cell-based, HEK293, splice +/- reporter (AID 1101); conditions: luminescence, 24 h, higher = more signal, called active from +8 up or from −8 down;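 also: HEK293 cells carrying a splicing-competent luciferase reporter gene; test concentration not given here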
[5] = biological target: Fibroblast growth factor 10 (Homo sapiens) (UniProt O15520); test: FGF10 binders on small-molecule microarrays, primary screen, biochemical, small-molecule microarray, 635 nm fluorescence (AID 1102); conditions: FGF10 binding, fluorescence 635 nm, higher = more signal
Sequence of Fibroblast growth factor 10 (Homo sapiens) (O15520 whole entry, looked up): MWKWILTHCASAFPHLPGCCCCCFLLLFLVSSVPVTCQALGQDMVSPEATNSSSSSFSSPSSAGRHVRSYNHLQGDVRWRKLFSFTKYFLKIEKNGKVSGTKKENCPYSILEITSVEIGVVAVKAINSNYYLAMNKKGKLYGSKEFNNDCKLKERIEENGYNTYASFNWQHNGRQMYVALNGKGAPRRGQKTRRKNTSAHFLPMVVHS

[6] = test system: glycogen synthase kinase-3 (GSK3A per assay name; protocol says GSK3B); test: GSK3 binders on small-molecule microarrays, primary screen, biochemical, small-molecule microarray, 635 nm fluorescence, GSK3A (AID 1103); conditions: small-molecule microarray binding, fluorescence 635 nm; higher = more signal; also: the record names both GSK3A and GSK3B
[7] = biological target: Epidermal growth factor receptor (Homo sapiens) (UniProt P00533); test: EGFR binders on small-molecule microarrays, primary screen, biochemical, small-molecule microarray, 635 nm fluorescence (AID 1104); conditions: EGFR binding, higher = more signal;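 also: score merges 667 nm emission intensity with spot signal to noise over triplicate slides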
Sequence of Epidermal growth factor receptor (Homo sapiens) (P00533 whole entry, looked up): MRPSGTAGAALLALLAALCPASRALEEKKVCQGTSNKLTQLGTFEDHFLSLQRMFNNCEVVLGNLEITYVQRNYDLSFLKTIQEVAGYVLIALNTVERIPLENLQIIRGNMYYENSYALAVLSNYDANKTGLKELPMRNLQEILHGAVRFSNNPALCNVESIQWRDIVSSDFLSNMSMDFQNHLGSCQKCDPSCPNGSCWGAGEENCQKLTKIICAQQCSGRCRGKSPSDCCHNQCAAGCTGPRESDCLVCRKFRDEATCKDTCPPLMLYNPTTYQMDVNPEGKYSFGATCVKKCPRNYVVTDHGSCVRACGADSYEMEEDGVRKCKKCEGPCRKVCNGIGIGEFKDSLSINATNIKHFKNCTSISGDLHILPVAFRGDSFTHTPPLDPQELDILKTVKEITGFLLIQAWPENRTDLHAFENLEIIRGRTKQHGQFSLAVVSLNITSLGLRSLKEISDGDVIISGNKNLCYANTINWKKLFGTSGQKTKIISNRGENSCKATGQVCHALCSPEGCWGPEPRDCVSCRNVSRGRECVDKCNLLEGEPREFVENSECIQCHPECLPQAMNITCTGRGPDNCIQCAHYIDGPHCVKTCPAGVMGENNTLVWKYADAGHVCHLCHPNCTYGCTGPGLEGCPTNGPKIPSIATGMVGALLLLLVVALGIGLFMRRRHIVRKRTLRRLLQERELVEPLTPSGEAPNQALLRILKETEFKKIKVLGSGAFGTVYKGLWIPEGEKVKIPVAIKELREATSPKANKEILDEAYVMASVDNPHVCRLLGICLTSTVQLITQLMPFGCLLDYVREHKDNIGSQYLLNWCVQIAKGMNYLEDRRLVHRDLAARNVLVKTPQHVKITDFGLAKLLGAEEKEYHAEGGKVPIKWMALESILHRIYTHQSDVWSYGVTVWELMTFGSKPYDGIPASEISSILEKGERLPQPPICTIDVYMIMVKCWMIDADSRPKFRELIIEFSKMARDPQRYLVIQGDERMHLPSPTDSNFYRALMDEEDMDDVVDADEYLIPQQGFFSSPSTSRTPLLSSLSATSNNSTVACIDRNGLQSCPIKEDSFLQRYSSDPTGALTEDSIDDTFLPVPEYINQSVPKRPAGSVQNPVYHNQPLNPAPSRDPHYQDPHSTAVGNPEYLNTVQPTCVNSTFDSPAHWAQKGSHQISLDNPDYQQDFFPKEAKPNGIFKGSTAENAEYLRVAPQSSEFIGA

[8] = biological target: Follistatin-related protein 3 (Homo sapiens) (UniProt O95633); test: FSTL3 binders on small-molecule microarrays, primary screen, biochemical, small-molecule microarray, 635 nm fluorescence (AID 1105); conditions: FSTL3 binding, higher = more signal;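 also: score merges emission near 667 nm and signal to noise per printed spot across three slides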
Sequence of Follistatin-related protein 3 (Homo sapiens) (O95633 whole entry, looked up): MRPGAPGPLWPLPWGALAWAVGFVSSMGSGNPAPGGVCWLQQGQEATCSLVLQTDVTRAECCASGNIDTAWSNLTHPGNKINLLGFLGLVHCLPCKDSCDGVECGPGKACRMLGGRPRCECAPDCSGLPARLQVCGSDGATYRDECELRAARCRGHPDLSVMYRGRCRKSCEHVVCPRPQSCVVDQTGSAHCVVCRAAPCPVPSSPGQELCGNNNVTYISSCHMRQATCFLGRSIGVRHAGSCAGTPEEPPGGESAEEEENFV

[9] = biological target: Dickkopf-related protein 1 (Homo sapiens) (UniProt O94907); test: DKK1 binders on small-molecule microarrays, primary screen, biochemical, small-molecule microarray, 635 nm fluorescence scan (AID 1106); conditions: DKK1 binding, higher = more signal;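 also: score merges emission near 667 nm with signal to noise over three replicate slides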
Sequence of Dickkopf-related protein 1 (Homo sapiens) (O94907 whole entry, looked up): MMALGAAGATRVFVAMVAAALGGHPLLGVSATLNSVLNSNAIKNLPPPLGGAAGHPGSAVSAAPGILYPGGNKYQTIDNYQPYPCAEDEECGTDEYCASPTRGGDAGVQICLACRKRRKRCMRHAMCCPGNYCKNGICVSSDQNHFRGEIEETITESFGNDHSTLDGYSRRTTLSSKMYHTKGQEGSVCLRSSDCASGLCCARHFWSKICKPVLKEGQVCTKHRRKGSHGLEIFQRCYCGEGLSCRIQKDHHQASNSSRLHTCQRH

[10] = test system: Inhibin beta A chain (activin A); test: INHBA (activin A) binders on microarrays, primary screen, biochemical, small-molecule microarray, 635 nm fluorescence scan (AID 1107); conditions: small-molecule microarray binding, higher = more signal;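 also: mouse activin A protein probed at 4.33 µg/mL on printed slides; score merges bound-protein fluorescence near 667 nm with spot signal-to-noise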
[11] = test system: Human papillomavirus type 1a protein E7 (residues 44-93); test: HPV1a E7 fragment binders on microarrays, primary screen, biochemical, small-molecule microarray, residues 44-93, 635 nm fluorescence (AID 1108); conditions: small-molecule microarray binding, fluorescence 635 nm; higher = more signal;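 also: E7 fragment applied at 1 µg/mL in TBST for 1 h at 4 C; score combines spot fluorescence with its signal to noise ratio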
[12] = modulators of HCV replicon luciferase signal, primary screen, HCV replication inhibitor project, Huh7 cells, luciferase reporter (AID 1109); conditions: 48 h, higher = more signal;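 also: huh7 hepatoma cells harbouring a luciferase neomycin HCV replicon reporter; luciferase luminescence as measure of HCV replicon replication; test concentration not given here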
[13] = biological target: Left-right determination factor 2 (Homo sapiens) (UniProt O00292); test: LEFTY2 binders on small-molecule microarrays, primary screen, biochemical, small-molecule microarray, 635 nm fluorescence scan (AID 1110); conditions: LEFTY2 binding, higher = more signal
Sequence of Left-right determination factor 2 (Homo sapiens) (O00292 whole entry, looked up): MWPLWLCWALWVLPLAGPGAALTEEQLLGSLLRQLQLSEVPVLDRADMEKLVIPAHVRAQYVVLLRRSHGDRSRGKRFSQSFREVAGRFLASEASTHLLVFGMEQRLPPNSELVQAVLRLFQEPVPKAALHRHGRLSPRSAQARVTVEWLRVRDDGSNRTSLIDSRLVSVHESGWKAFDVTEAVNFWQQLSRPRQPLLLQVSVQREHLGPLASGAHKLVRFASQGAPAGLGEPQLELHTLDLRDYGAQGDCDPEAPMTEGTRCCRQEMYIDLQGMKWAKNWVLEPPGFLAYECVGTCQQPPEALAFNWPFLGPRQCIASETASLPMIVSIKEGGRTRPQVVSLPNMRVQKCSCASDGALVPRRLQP

[14] = biological target: Calmodulin-1 (Homo sapiens) (UniProt P0DP23); test: CALM1 binders on microarrays, EGTA buffer, profiling panel, biochemical, small-molecule microarray, Cy5-labelled CALM1 (AID 1111); conditions: Cy5-CALM1 binding fluorescence, higher = more signal;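 also: labelled calmodulin applied in Tris saline Tween buffer holding calcium plus EGTA and DTT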
[15] = biological target: Calmodulin-1 (Homo sapiens) (UniProt P0DP23); test: calcium-bound CALM1 binders on microarrays, profiling panel, artefact control for SMM control-protein annotation, biochemical, small-molecule microarray, Cy5-labelled CALM1, plus calcium (AID 1112); conditions: Cy5-CALM1 binding fluorescence, higher = more signal;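 also: score merges spot fluorescence with signal to noise from triplicate slides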
[16] = small-molecule microarray binders of probe aWnt5a, primary screen, biochemical, biotinylated probe, 635/667 nm fluorescence (AID 1113); conditions: higher = more signal;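 also: score merges 667 nm fluorescence intensity with signal-to-noise per printed feature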
[17] = small-molecule microarray binders of probe aShh, primary screen, biochemical, biotinylated probe, 635/667 nm fluorescence (AID 1114); conditions: higher = more signal;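 also: probe is biotin-labelled aShh protein from a stem cell growth factor screen; measures binding of labelled protein to compounds printed on the slide; score merges feature fluorescence at 667 nm with signal-to-noise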
[18] = small-molecule microarray binders of probe aNog, primary screen, biochemical, biotinylated probe, 635/667 nm fluorescence (AID 1115); conditions: higher = more signal;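 also: probe is biotinylated aNog protein used at 0.15 µg/mL for 1 h at 4 C; z-score combines 667 nm fluorescence of each spot with its signal to noise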
[19] = biological target: Torsin-1A-interacting protein 1 (Homo sapiens) (UniProt Q5JTV8); test: LAP1 binders from COS7 cell lysate, primary screen, small-molecule microarray, 635/667 nm fluorescence (AID 1116); conditions: COS7-hLAP1 lysate binding, 635 nm fluorescence, higher = more signal
Sequence of Torsin-1A-interacting protein 1 (Homo sapiens) (Q5JTV8 whole entry, looked up): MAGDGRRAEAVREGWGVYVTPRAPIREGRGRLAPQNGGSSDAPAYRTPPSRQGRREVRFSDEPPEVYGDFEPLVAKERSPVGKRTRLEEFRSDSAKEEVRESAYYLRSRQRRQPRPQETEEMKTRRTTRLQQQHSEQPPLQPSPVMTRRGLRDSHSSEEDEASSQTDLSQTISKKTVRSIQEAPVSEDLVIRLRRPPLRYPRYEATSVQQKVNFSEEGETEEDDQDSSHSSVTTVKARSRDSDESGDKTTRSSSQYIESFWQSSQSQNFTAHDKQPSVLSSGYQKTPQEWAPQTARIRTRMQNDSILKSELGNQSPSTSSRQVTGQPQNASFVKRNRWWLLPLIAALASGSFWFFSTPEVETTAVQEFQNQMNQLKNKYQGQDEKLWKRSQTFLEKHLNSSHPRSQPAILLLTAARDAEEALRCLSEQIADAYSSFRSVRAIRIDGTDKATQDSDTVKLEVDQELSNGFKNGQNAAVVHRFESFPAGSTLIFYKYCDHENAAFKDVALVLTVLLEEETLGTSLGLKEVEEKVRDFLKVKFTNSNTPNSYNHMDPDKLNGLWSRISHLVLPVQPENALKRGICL

[20] = biological target: Alpha-bungarotoxin (Bungarus multicinctus) (UniProt P60615); test: alpha-bungarotoxin binders on microarray, profiling panel, artefact control for SMM control protein annotation, biochemical, small-molecule microarray, Alexa647 label, 635/667 nm fluorescence (AID 1117); conditions: alpha-BTX-A647 binding fluorescence, higher = more signal
Sequence of Alpha-bungarotoxin (Bungarus multicinctus) (P60615 whole entry, looked up): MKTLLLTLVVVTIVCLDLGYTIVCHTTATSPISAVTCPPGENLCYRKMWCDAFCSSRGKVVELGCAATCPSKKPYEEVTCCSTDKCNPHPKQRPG

Structure (SMILES) | composite z-score [1] | composite z-score [2] | composite z-score [3] | z-score [4] | composite z-score [5] | composite z-score [6] | composite z-score [7] | composite z-score [8] | composite z-score [9] | composite z-score [10] | composite z-score [11] | z-score [12] | composite z-score [13] | composite z-score [14] | composite z-score [15] | composite z-score [16] | composite z-score [17] | composite z-score [18] | composite z-score [19] | composite z-score [20]
CC(C)C(=C=CC[C@H](O)c1cccc(OCCO)c1)C[C@H](O)c1cc(Cl)cc(Cl)c1O | 0.507 | -0.217 | 0.0419 | -0.747 (inactive) | 1.43 | 0.0728 | -0.388 | 0.544 | -0.0693 | 0.346 | 0.851 | -0.583 | 0.155 | -0.0005 | -0.698 | -0.126 | 0.23 | 0.0083 | 0.488 | 0.986
C=C(/C(=C/C[C@H](OC(C)=O)c1cccc(OCCO)c1)c1cnc2ccccc2c1)C(C)C | -0.96 | -0.104 | -0.105 | -0.236 (inactive) | 0.904 | 0.324 | 0.705 | 1.49 | 0.783 | 1.98 | 1.05 | -2.31 | 0.524 | -0.309 | -0.502 | -0.118 | -0.264 | 0.0811 | 0.235 | 1.19
CCCCC(=C=CC[C@@H](O)c1ccccc1OCCO)C[C@@H](O)COCc1ccccc1 | 1.15 | -0.126 | 0.142 | -0.705 (inactive) | 0.114 | -0.158 | -1.14 | -0.126 | -0.498 | 0.596 | 0.0941 | -1.45 | -0.608 | -0.275 | -0.0639 | 0.384 | -0.237 | -0.124 | 0.694 | 1.02
COc1ccc(CCN2C(=O)[C@@]3(Cc4ccccc42)c2ccccc2C(=O)N(Cc2ccccc2OC)[C@H]3c2ccc(CO)cc2)cc1 | 0.9 | 0.533 | 0.406 | -0.942 (inactive) | -0.783 | -0.49 | -0.951 | -1.14 | -1.33 | 0.359 | -0.131 | -0.601 | -1.03 | 0.0678 | 0.466 | -0.1 | -0.155 | 0.898 | -0.119 | -0.749
O=C(NCCCCCNC(=O)/C(Cc1ccccc1)=N/O)OCc1ccccc1 | -0.263 | -0.314 | -0.603 | -1.54 (inactive) | 0.0434 | -0.201 | 0.445 | 0.206 | 0.229 | -0.182 | -0.0938 | -1.24 | 0.629 | -0.503 | -0.592 | -0.0445 | -0.426 | -0.633 | 0.154 | 0.269
Cn1cccc1C(O)C1C=CC2C(=O)NC(=O)C2N1Nc1ccc(Cl)cc1Cl (stereo not given) | 1.21 | 1.3 | 1.33 | 1.08 (inactive) | 0.914 | 0.593 | 0.295 | 1.34 | -0.43 | 0.657 | 0.981 | -0.202 | -0.378 | 2.24 | 0.879 | 0.0044 | 0.184 | 1.92 | 2.08 | 2.28
CCOC(=O)c1ccc(NC(=O)O[C@H]2[C@H](OC(=O)Nc3ccc4c(c3)OCO4)[C@@H](OC(=O)Nc3ccc4c(c3)OCO4)[C@@H](OC)O[C@@H]2CO)cc1 | 1.41 | 0.164 | 0.157 | -0.616 (inactive) | 1.4 | 1.33 | 0.308 | 1.49 | 0.624 | 0.51 | 1.27 | 1.5 | 0.48 | 0.517 | -0.393 | 0.0321 | -0.0664 | 1.08 | 1.52 | 0.908
Cc1ccccc1C(O)C1C=CC2C(=O)N(C)C(=O)C2N1N(c1ccccc1)c1ccccc1 (stereo not given) | -0.167 | 0.858 | 0.11 | 0.595 (inactive) | 0.362 | -0.401 | 0.304 | 0.0459 | 0.119 | 1.33 | -1.19 | -0.247 | -0.0024 | -0.945 | -0.454 | 0.0737 | 0.0582 | 0.387 | 0.0266 | 0.305
